Compounds with a hit are over-represented: about 19% of the library has one in this group of screens.
HT1080NT lethal – kills 2HG-producing HT-1080-NT fibrosarcoma cells; Potency, µM (titrated, usually from 46.1 µM), for inactives: at the top dose activity, negative = less viability, usual class: cytotoxic; 360,000 tested, 1.6% active; HT-1080-NT fibrosarcoma viability, CellTiter-Glo ATP luminescence, 48 h;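 note: NT is the 2HG producing partner of a matched IDH1 knockdown line; potency is the fitted concentration of half-maximal effect; 0% = DMSO-treated cells and -100% = media-only wells without cells; nearly all actives have a fitted effect of over 55% in size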
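Compounds were tested in concentration-response format on HT-1080-NT cells for 48 hours at 37 degrees C. Cell viability came from CellTiter-Glo luminescence; curves were classified by r2, response magnitude and activity.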
TDP1 cell noCPT – qHTS for Inhibitors of human tyrosyl-DNA phosphodiesterase 1 (TDP1): qHTS in cells in absence of CPT; AID 686978, 2013; Potency, µM (top dose mostly 46.2 µM), for inactives: at the highest dose activity change, negative = growth inhibition, actives largely listed as inhibitors; 420,000 tested, 15% active; DT40 Tdp1-/- hTDP1 cells, no CPT, ATP luminescence, 48 h; note: potency is the fitted concentration of half-maximal effect; nearly all actives have a fitted effect of over 55% in size
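No-CPT arm: Tdp1-/-;hTDP1 DT40 cells (400/well) plus compounds, incubated ≥48 hr at 37 °C. Readout CellTiter-Glo luminescence.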
HT1080 IDH1KD tx – HT-1080 IDH1 knockdown cell toxicity (counter line). AID 686971. Potency, µM (top dose mostly 46.1 µM), inactives show at the top dose activity, negative = toxicity, actives largely listed as cytotoxic. HT-1080 IDH1 knockdown viability, ATP luminescence, 48 h. 360,000 tested, 2% active;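 note: potency is the fitted concentration of half-maximal effect; 0% = DMSO wells and -100% = cell-free medium wells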
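Using the IDH1-knockdown HT-1080 line run in the same batch and compound series as the NT line, viability after 48 h at 37 °C was determined by CellTiter-Glo luminescence and expressed as % activity.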
IL-1B inflam inh – inhibitors of inflammasome signaling (IL-1 beta secretion). THP-1 LPS/ATP IL-1B secretion, AlphaLISA, 16 h; active compounds read low. activity change, % at 57.5 µM. 360,000 tested, 4.7% active; in the data active = activity change below about -50%; inconclusive = mostly about -30% to -49%
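Secreted IL-1B measured by AlphaLISA bead assay after 16 h compound exposure of THP-1 cells; compounds (final up to 57.5 uM) added 1 h before LPS (250 ng/mL) and ATP (1.25 mM) stimulation; lower signal means less secretion.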
DT40 TDP1 CPT – growth inhibition of DT40 Tdp1-/-;hTDP1 cells with camptothecin (screen for TDP1 inhibitors). chicken DT40 Tdp1-/-;hTDP1 cells + 20 nM CPT, ATP luminescence, 48 h. Potency, µM (doses to about 46.2 µM), for the others: at the top dose activity change, negative = growth inhibition, hits mostly inhibitors. 420,000 tested, 12% active. AID 686979; note: potency is the fitted concentration of half-maximal effect; nearly all actives have a fitted effect of over 55% in size
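Chicken DT40 Tdp1-/- cells complemented with human TDP1, 400 cells/well, exposed to compounds plus 20 nM camptothecin for at least 48 h at 37 C; viability read as ATP content by CellTiter-Glo luminescence.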
ELG1 repair inh – ELG1-dependent DNA repair inhibition; HEK293T ELG1-luciferase reporter, luminescence, 16 h; DNA damage induced by 5-fluorouridine; Potency, µM (top dose mostly 46.1 µM), for inactives: at the highest dose activity change, negative = inhibition, usual class: inhibitors; 330,000 tested, 2.3% active; note: potency is the fitted concentration of half-maximal effect; nearly all actives have a fitted effect of over 55% in size
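DMSO vehicle served as the neutral condition. Each well held 2,000 cells given 5-fluorouridine plus compound; after 16 hr at 37 °C/5% CO2, ONE-Glo was added and luciferase measured 30 min later.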
The depositor's hits bear a star; ? = inconclusive; nt = no result given; [ ] = dose if it differs, or a comment. Unless noted, calls come from the whole dose curve; as a rule, active = well fitted curve in the direction sought with a large enough effect; inconclusive = small, poorly fitted or top-dose-only effect, or another doubt; inactive = no such curve, though single readings can be large; an effect the other way counts as inactive or inconclusive. Unless noted, % is set by controls: 0 for no effect and ±100 for the full control effect.

SMILES | HT1080NT lethal | TDP1 cell noCPT | HT1080 IDH1KD tx | IL-1B inflam inh | DT40 TDP1 CPT | ELG1 repair inh
COc1cccc(NC(=O)CSc2nc(=O)n(Cc3ccncc3)c3c2CCCC3)c1 | 3.8% | -0.5% | -0.8% | -10.5 | -21.0% | -1.3%
CCCc1nnc(NC(=O)c2cn(CC)c3cc(N4CCN(C)CC4)c(F)cc3c2=O)s1 | 3.0% | ? | 11.8% | 0.0 | 14.2% | -3.6%
COc1ccccc1CN1CCC2(CC1)CCN(S(C)(=O)=O)CC2 | nt | -3.6% | nt | nt | -2.5% | nt
COc1ccc2[nH]cc(CCNc3ccnc(-c4ccccc4Cl)n3)c2c1 | nt | 11.6µM* | nt | nt | ? | nt
CC1CCCCC1NCC(=O)NCc1ccc(F)cc1 (stereo not drawn) | -2.7% | 2.7% | 6.8% | -16.5 | 1.2% | -12.0%
CCCNC(=O)C(Cc1ccc(Cl)cc1)NC(=O)c1ccc(-c2ccccc2)cc1 (stereo not drawn) | -0.7% | 6.51µM* | 10.4% | -6.9 | 8.2µM* | ?
O=[N+]([O-])c1ccccc1S(=O)(=O)Nc1cccc(-c2ccc3nncn3n2)c1 | 0.6% | ? | -11.1% | -8.6 | -27.9% | 0.2%
Cn1c(=O)n(C)c2cc(NS(=O)(=O)c3ccc(Cl)cc3)c(NCc3ccccc3)cc21 | nt | 13µM* | nt | nt | 10.3µM* | nt
COc1ccc(-c2noc(CN(C)Cc3ccccc3)n2)cc1 | 9.1% | 18.4µM* | 6.7% | 23.5 | -15.7% | 2.4%
CC1(C(=O)NCC2CCOCC2)Cc2c(-c3cccc(C(F)(F)F)c3)ccnc2O1 (stereo not drawn) | ? | 3.26µM* | 3.66µM* | 72.4 | 5.17µM* | nt
OCCC1CN(Cc2cnc(-c3ccc(Cl)cc3)nc2)CCN1C1CCCCC1 (stereo not drawn) | -1.6% | 20.6µM* | -12.3% | nt | ? | ?
COc1ccc(C2=NN(C(=O)CCCC(=O)O)C(c3cn(-c4ccccc4)nc3-c3ccccc3)C2)cc1 (stereo not drawn) | 1.9% | ? | -7.3% | -5.2 | -5.7% | 9.9%
Cc1ccsc1/C=N/NS(=O)(=O)c1ccc([N+](=O)[O-])cc1 | 2.1% | -18.1% | 3.0% | -0.7 | -22.5% | -5.6%
N#CCC(=O)c1sccc1-n1cccc1 | -4.9% | -29.8% | -6.0% | 27.2 | 1.5% | 3.3%
CCn1c(SC(C)C(=O)Nc2ccc(C)cc2)nnc1-c1ccccc1 (stereo not drawn) | nt | -29.3% | nt | nt | -12.0% | nt
CN(C(=O)Nc1ccc(Cl)cc1Cl)[C@H]1c2cc(Br)ccc2OC[C@H]1CO | ? | -17.6% | ? | -72.6* | ? | 20.6µM*
COc1ccc(-n2c(C)cc(C(=O)Cn3nc(C(=O)O)c4ccccc4c3=O)c2C)cc1 | -10.0% | 16.4µM* | -16.4% | 0.0 | ? | -15.9%
Cc1ccc(C(=O)c2cnc3ccccc3c2-c2ccccc2)cc1 | -10.8% | 23.1µM* | -17.6% | -9.9 | ? | ?
O=S(=O)(c1ccccc1)c1nc(-c2cccc(Cl)c2)oc1NCc1ccccc1 | nt | 25.9µM* | nt | nt | ? | nt
Cc1cc(C)c(-n2nnnc2SCC(=O)c2cc3ccccc3o2)c(C)c1 | 18.4% | ? | -0.3% | -2.2 | -8.1% | ?
CC(=O)c1ccc(NC(=O)C(C)OC(=O)c2ccc(Br)o2)cc1 (stereo not drawn) | -3.3% | ? | -3.1% | -6.1 | ? | 8.2%
O=C(c1cccc(F)c1)N1CCC2(CCCN(c3cccc(-c4ccccc4)c3)C2)CC1 | nt | ? | nt | nt | -3.5% | nt
Cc1ccc(-n2nc(-c3ccc(F)cc3)c3cnc4cc5c(cc4c32)OCO5)cc1C | nt | -2.5% | nt | nt | 8.5% | nt
Cc1cc(N(C)C)c(C)cc1/C=C/c1ccnc2ccccc12 | nt | 0.562µM* | nt | nt | 0.794µM* | nt
Cc1nn(-c2ccccc2)c(N2CCCC2)c1/C=N/NC(=S)Nc1ccc(F)cc1 | -3.3% | 8.2µM* | 0.0% | -12.3 | 5.8µM* | nt
SMILES | HT1080NT lethal | TDP1 cell noCPT | HT1080 IDH1KD tx | IL-1B inflam inh | DT40 TDP1 CPT | ELG1 repair inh
O=C(Cn1c(-c2ccccc2)c[n+]2ccsc12)c1ccc([N+](=O)[O-])cc1 | ? | 23.1µM* | ? | 5.9 | 23.1µM* | -3.1%
Cc1cccc(Nc2nc(-c3ccc(F)c(C)c3)cs2)n1 | -16.9% | ? | -0.6% | -25.0 | ? | ?
CCOC(=O)C(CC)Sc1ccc2nnc(-c3ccc(F)cc3)n2n1 (stereo not drawn) | nt | ? | nt | nt | 20µM* | nt
CCC(Sc1ccc2nnc(-c3ccc(F)cc3)n2n1)C(=O)O (stereo not drawn) | -0.7% | ? | -9.6% | -0.7 | 0.1% | -1.3%
COc1ccc(C/C(C)=N/NC(=S)Nc2ccc(C)c(C)c2)cc1 | 7.0% | 16.4µM* | 11.4% | 11.2 | 16.4µM* | ?
O=C(NC(c1ccc(F)cc1)c1ccc2ccccc2n1)C1CCN(Cc2ccc3ccccc3n2)CC1 (stereo not drawn) | ? | 18.4µM* | 23.1µM* | -20.7 | ? | nt
O=C1NC[C@H](CCCCN2C[C@H](Cc3ccc(O)cc3)N(Cc3ccccc3)C(=O)C2=O)N(CCc2ccc(O)cc2)C1=O | 19.0% | -8.8% | ? | 2.9 | -6.7% | nt
CC(C)(C)c1nnc2sc(SCC(=O)c3cccs3)nn2c1=O | -19.6% | 25.9µM* | -22.2% | -19.4 | ? | 15.5%
Cc1noc(C)c1S(=O)(=O)N(C)C[C@H]1Oc2c(NC(=O)Nc3ccc(C(F)(F)F)cc3)cccc2C(=O)N([C@H](C)CO)C[C@@H]1C | -18.9% | 23.1µM* | ? | -20.7 | -106.0% | ?
Cc1c(CC(=O)N2CCN(C(=O)C3COc4ccccc4O3)CC2)c(=O)oc2cc(O)ccc12 (stereo not drawn) | -2.0% | 3.1% | 0.5% | 6.7 | 2.0% | 0.731µM*
N#Cc1cccc(NC(=O)N2CCCC3(CCN(C(=O)c4cccc(F)c4)CC3)C2)c1 | nt | ? | nt | nt | -11.9% | nt

High-throughput results as filed in PubChem.
